Records with an inconclusive call do not appear. Entries that show only a call come without a potency. Activity calls are given as the source filed them. The call rests on the fitted dose curve; in most records, active means well fitted activation curve with a large enough effect in the repeat runs; inconclusive means weak or mixed curves; inactive means flat fitted curve, though single readings scatter.
Assay: qHTS assay for small molecule agonists of the antioxidant response element (ARE) signaling pathway measured by Nrf2-dependant transcriptional activity (AID 720636)
Settings: ARE-luc HepG2, Nrf2 luciferase reporter, 16 h; series mostly up to 92.4 µM
From the text: National Center for Advancing Translational Sciences [NCATS] NIH Chemical Genomics Center [NCGC] U.S. Environmental Protection Agency [EPA] National Institutes of Environmental Health Sciences [NIEHS] National Toxicology Program [NTP] Assay Overview: The antioxidant response element (ARE) signaling pathway plays an important role in the cellular anti-oxidant defense. Exposure to stressors which are exogenous like ionizing radiations, chemicals, U-V light, and endogenous like cell signaling, metabolic processes or inflammation, reactive oxygen species (ROS), can induce oxidative stress in the cells. Oxidative stress has been implicated in the pathogenesis of a variety of diseases ranging from cancer to neurodegeneration. ARE-luc HepG2 cell line (Simmons et al., Current Chemical Genomics, 5:1-12, 2011) has been used for identifying the chemicals that induce oxidative stress. The cell line has an Nrf2-responsive luciferase reporter gene that has been engineered to measure Nrf2-dependant transcriptional activity.
Assay Protocol Summary: For measuring ARE induction; 2,000 ARE-luc HepG2 cells in 5 uL of assay medium containing 1% dialyzed FBS per well were dispensed into white wall/solid bottom 1536-well plates using a Flying Reagent Dispenser (FRD) (Aurora Discovery). The assay plates were incubated for 6 hr at 37 C to allow cell attachment to the well bottom, followed by the transfer of 23 nL compound or DMSO vehicle by a pin tool (Kalypsys). The plates were incubated for 16 hr at 37 C and 5% CO2, followed by the addition of 5 uL of ONE-GloTM luciferase reagent (Promega) into each well using FRD. After 30 min room temperature incubation, plates were read on a ViewLux plate reader (PerkinElmer).
In the case of `Cc1c(Cl)cccc1Cl`, the Potency is reported as “inactive”.
For `NNS(=O)(=O)c1ccc(Oc2ccc(S(=O)(=O)NN)cc2)cc1`, the Potency was “inactive”.
For `CCCCCCCCCCCC[N+](C)(C)C`, the Potency was “inactive”.
With `CCC(C)(C)C1CCC(O)CC1` (stereo not given) the Potency was “inactive”.
In the case of `C=C(C)C(=O)OCC(CC)(COC(=O)C(=C)C)COC(=O)C(=C)C`, the Potency is reported as “inactive”.
For `CC(=O)OC1CCC(C(C)(C)C)CC1` (stereo not given), the Potency was “inactive”.
For `CC(C)(C)c1cc(C(C)(C)C)c(O)c(C(C)(C)C)c1`, the Potency was “inactive”.
With `CNc1nc(=O)n(C2CCCCC2)c(=O)n1C` the Potency was “inactive”.
With `COC(=O)c1ccccc1C(=O)O` the Potency was “inactive”.
In the case of `Oc1ccc(C(c2ccc(O)cc2)C(Cl)(Cl)Cl)cc1`, the Potency is reported as “inactive”.
In the case of `CC1=CC(=O)CC(C)(C)C1`, the Potency is reported as “inactive”.
With `CC(C)O.CC(C)O.CC(C)O.CC(C)O.[Ti]` the Potency was “inactive”.
For `CCCCCc1ccc(N)cc1`, the Potency was “inactive”.
For `CCOCCOCCOCCO`, the Potency was “inactive”.
In the case of `CCCCCCCC(=O)OC`, the Potency is reported as “inactive”.
For `O=C1CCCC/C=C/CCCCCCCCCO1`, the Potency was “inactive”.
In the case of `C[Si](Cl)(Cl)c1ccccc1`, the Potency is reported as “inactive”.
In the case of `C=C(C)C(=O)OCCOC(=O)C(=C)C`, the Potency is reported as “inactive”.
With `CC1(C)C(=O)NC(=O)N1CO` the Potency was “inactive”.
In the case of `C=CC(=O)OCCOCC(CC)(COCCOC(=O)C=C)COCCOC(=O)C=C`, the Potency is reported as 21.7 µM (active).
In the case of `CCCOC(=O)c1ccc(C(=O)OCCC)nc1`, the Potency is reported as “inactive”.
For `CS(=O)(=O)c1ccc(Cl)cc1`, the Potency was “inactive”.
With `CS/C(=N\O)C(=O)N(C)C` the Potency was “inactive”.
For `O=C(OCC1CCC2OC2C1)C1CCC2OC2C1` (stereo not given), the Potency was “inactive”.
With `CC(C)OB(OC(C)C)OC(C)C` the Potency was “inactive”.
In the case of `C=C(C)C(=O)OCCN(C)C`, the Potency is reported as “inactive”.
For `Cc1cc(Cc2cc(C)cc(C(C)(C)C)c2O)c(O)c(C(C)(C)C)c1`, the Potency was “inactive”.
In the case of `CCCCCCCC(=O)Oc1c(Br)cc(C#N)cc1Br`, the Potency is reported as “inactive”.
In the case of `CCOC(=O)COc1cc(-n2ncc(C(F)(F)F)c(C)c2=O)c(F)cc1Cl`, the Potency is reported as “inactive”.
With `O=C(OCCOCCOC(=O)c1ccccc1)c1ccccc1` the Potency was “inactive”.
In the case of `C[C@]12CCC(=O)C=C1CC[C@@H]1[C@@H]2[C@@H](O)C[C@]2(C=O)[C@@H](C(=O)CO)CC[C@@H]12`, the Potency is reported as “inactive”.
In the case of `Cc1nn(C)c(Oc2ccccc2)c1/C=N/OCc1ccc(C(=O)OC(C)(C)C)cc1`, the Potency is reported as “inactive”.
In the case of `OCCOCCOCCOCCOCCO`, the Potency is reported as “inactive”.
In the case of `COc1ccc(OC)c(OC)c1`, the Potency is reported as “inactive”.
In the case of `C=C(C)C(=O)OCC[N+](C)(C)C`, the Potency is reported as “inactive”.
For `CC(C)(C)c1cccc(C(C)(C)C)c1O`, the Potency was “inactive”.
With `CNc1nc(=O)n(C2CCC(O)CC2)c(=O)n1C` (stereo not given) the Potency was “inactive”.
In the case of `CC(C)(C)c1ccc(O)c(C(C)(C)C)c1`, the Potency is reported as “inactive”.
For `CCCCCCC(O)CCCCCCCCCCC(=O)O` (stereo not given), the Potency was “inactive”.
With `CC(C)(N=C=O)c1cccc(C(C)(C)N=C=O)c1` the Potency was “inactive”.
Potency means the concentration at half of the fitted maximal effect.
